The campaign covered roughly 320,000 compounds. About 1,000 (0.31%) were called active. This is one part of a sample in which actives are shown more often than they occur. Values without a mark were called inactive.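 How the source made its calls: active means activation above the mean of all tested compounds plus 3 SD, cutoff set per screening run (cut at about 20% in these data); inactive means the rest.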
Molecular target: Oxytocin receptor (Homo sapiens) (UniProt P30559)
Experiment: oxytocin receptor activation by calcium flux – fluorescence, CHO-OTR cells, Fluo-8 calcium, primary screen (AID 2435);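 further: peak over basal fluorescence ratio from a 100 s FLIPR kinetic read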
Details: Fluo-8 calcium fluorescence, at 3 µM, stronger effect = higher value, normalized: DMSO 0%, oxytocin 100%

Chain of Oxytocin receptor (Homo sapiens) (P30559 whole entry, looked up): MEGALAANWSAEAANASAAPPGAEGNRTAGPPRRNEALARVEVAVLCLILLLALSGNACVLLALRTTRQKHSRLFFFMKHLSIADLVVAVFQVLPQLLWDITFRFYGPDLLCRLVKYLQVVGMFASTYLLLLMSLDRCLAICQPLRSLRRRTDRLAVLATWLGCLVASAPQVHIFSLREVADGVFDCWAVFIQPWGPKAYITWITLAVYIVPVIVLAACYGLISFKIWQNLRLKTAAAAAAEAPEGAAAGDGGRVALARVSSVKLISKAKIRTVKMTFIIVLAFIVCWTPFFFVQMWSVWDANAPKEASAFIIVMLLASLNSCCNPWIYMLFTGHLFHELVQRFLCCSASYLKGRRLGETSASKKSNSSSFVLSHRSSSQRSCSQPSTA

SMILES | activation
Cc1onc(-c2c(Cl)cccc2Cl)c1C(=O)NNC(=O)c1c(-c2c(Cl)cccc2Cl)noc1C | -1.38%
Cc1ccc(OS(=O)Nc2cccc3nccnc23)cc1 (centres undefined) | 0.23%
CN(C)CCCN(C(=O)c1ccc(S(=O)(=O)N2CCCCCC2)cc1)c1nc2cc3c(cc2s1)OCCO3 | 3.02%
NS(=O)(=O)c1ccc(CNC(=O)c2cccc(S(=O)(=O)N3CCc4ccccc43)c2)cc1 | -0.73%
NC(=O)c1ccsc1NC(=O)COC(=O)COc1ccc(C=O)cc1 | 16.4%
COc1ccccc1CNS(=O)(=O)c1cc2c3c(c1)CCC(=O)N3CCC2 | 2.19%
COc1ccc(NS(=O)(=O)c2ccc(Oc3c(C#N)cccc3C#N)cc2)cc1 | 21.2% (active)
COc1ccc(CNC(=O)CCC(=O)Nc2nnc(C(C)C)s2)cc1 | -0.01%
O=C(CSc1ncnc2sccc12)N1CCN(C(=O)c2cccs2)CC1 | 1.17%
CC1CCc2[nH]c3ccc(C(=O)N(C)CC(=O)Nc4cccc(F)c4)cc3c2C1 (centres undefined) | 2.82%
CC1(C)CC[C@]2(C(=O)O)CC[C@]3(C)C(=CCC4[C@@]5(C)CC[C@H](O)C(C)(C)C5[C@H](O)C[C@]43C)[C@@H]2C1 (some centres undefined) | 2.18%
COc1ccc(C2C=C(c3ccc(Br)cc3)Nc3nc(NS(C)(=O)=O)nn32)cc1 (centres undefined) | 20.5% (active)
CCCCCCCCCCCCC(NC(C)=O)(C(=O)OCC)C(=O)OCC | 1.74%
Cc1oc2nc(SCC(=O)Nc3ccc(S(N)(=O)=O)cc3)nc(NC(=O)c3ccccc3)c2c1C | 0.48%
Cc1cc(F)ccc1N1CCC(N2CCN(C)C(CCO)C2)CC1 (centres undefined) | 0.09%
COc1ccccc1NC(=O)/C=C/C(N)=O | 0.46%
COCC(C)NC(=O)CSc1nc2nn(-c3ccccc3)c(=O)c-2c2n1CCCCC2 (centres undefined) | -0.74%
Cc1nc(C(=O)NCc2ccccc2)sc1C1(C)CC(c2cccnc2)=NO1 (centres undefined) | 21.7% (active)
COC(=O)C1(S(=O)(=O)C2(C(=O)OC)CCCC2)CCCC1 | -0.45%
COc1cc(OC)cc(C(=O)N[C@H](C(=O)OCC(=O)NC(C)c2ccccc2)C(C)C)c1 (some centres undefined) | 76.7% (active)
Cc1nn(C)cc1N1C(=O)c2cccc3c(N)ccc(c23)C1=O | 70.2% (active)
Cc1cc2nc3n(c2cc1C)CC1CC(C(=O)NCCC(C)C)N(C)C31 (centres undefined) | 0.52%
CCNC(=S)NNC(=O)Cc1ccccc1 | 1.03%
FC(F)(F)c1cc(-c2ccco2)nc(NCc2ccc(Cl)cc2)n1 | 0.65%
CCOc1ccc(C2=CC(c3ccccc3)n3ncnc3N2)cc1 (centres undefined) | -2.25%
COc1cc(NC(=O)NCC2CCN(Cc3ccc(C)cc3)CC2)cc(OC)c1OC | 1.34%
O=[N+]([O-])c1ccccc1N/N=C1\CCc2ccccc21 | 1.32%

SMILES | activation
C=CCN1C(=NC(=O)COc2ccccc2)SC2CS(=O)(=O)CC21 (centres undefined) | 1.7%
Cc1ccc(O)c(NC(=S)NC(=O)COc2ccc(Br)cc2)c1 | 51.9% (active)
Cc1cccc(NC(=S)NCCc2ccc(Cl)cc2)c1C | -1.48%
COc1ccc(Cl)cc1NC(=O)NCC1CCN(Cc2ccccc2F)CC1 | 19.8% (active)
O=C(NC1CC1)C1=C[C@H](c2c[nH]c3ccccc23)C[C@H](OCc2ccc(CO)cc2)O1 | -0.84%
NC(=O)C1CCN(C(=O)c2cn(-c3ccccc3)nc2-c2cccnc2)CC1 | 1.05%
CCOc1cc(/C=C(\C#N)c2nc(-c3cccs3)c(NC(C)=O)s2)ccc1O | 23.4% (active)
CCc1cccc(CC)c1NC(=O)COc1ccccc1C(=O)c1cc(C#N)c(=O)n(C2CCCCC2)c1 | 2.32%
CC(C)C(=O)Nc1cccc(NC(=S)NC(=O)C(c2ccccc2)c2ccccc2)c1 | 4.03%
COc1cc(NC(=O)CN2C(=O)NC(C)(c3ccc(OC(F)F)cc3)C2=O)cc(OC)c1OC (centres undefined) | 2.87%
CC(=O)c1ccc(NC(=O)c2sc3nc4n(c(=O)c3c2C)CCCCC4)cc1 | 7.14%
CC(/C=C/c1ccccc1)=N\NC(=O)C1CC1(C)c1ccccc1 (centres undefined) | -2.09%
O=C(Cc1c(F)cccc1Cl)Nc1ncc([N+](=O)[O-])s1 | 8.99%
COCCC(=O)Nc1ccc2c(c1)CN(C(=O)CCOC)CC2 | 0.4%
CCOc1ccc(C)cc1S(=O)(=O)NC1CCCCCC1 | -1.02%
O=C(/C=C/c1ccc2c(c1)OCCO2)c1ccc(O)cc1 | 1.57%
COc1ccccc1OCCNCC(O)COc1cccc2[nH]c3ccccc3c12 (centres undefined) | 20.7% (active)
CC1(C)CC[C@@]2(C(=O)O)C(C1)C1=CCC3[C@@]4(C)CC[C@H](O)C(C)(C)C4CC[C@@]3(C)[C@]1(C)C[C@H]2O (some centres undefined) | 30.7% (active)
Brc1ccc(C2=CC(c3ccco3)n3ncnc3N2)cc1 (centres undefined) | 16.4%
C=CCOc1cccc(C2C(C(=O)c3ccc(C)o3)=C(O)C(=O)N2c2nnc(C)s2)c1 (centres undefined) | 47.7% (active)
COc1cc(OC)cc(C(=O)NCC(=O)OCC(=O)NC(C)CCc2ccccc2)c1 (centres undefined) | -0.13%
Cc1ccc(S(=O)(=O)N2CCN(C(=O)N3CCOCC3)CC2)c(C)c1 | 0.27%
Cc1ccc(O)c(NC(=O)COc2cc(C)ccc2C)c1 | 0.92%
Cc1ccc2c(c1)N(CC(=O)N1CCCc3ccccc31)C(=O)C(C)O2 (centres undefined) | -1.51%
Oc1ccc2ccc3cccc[n+]3c2c1 | 65.3% (active)
Cc1cc(C)cc(OCC(=O)NC(C)c2ccccc2)c1 (centres undefined) | -2.21%
COc1ccc(OC)c(NC(=S)N2CCc3ccccc3C2)c1 | -1.2%
